Eight sequences from article PMC8384837, “Expanding the binding specificity for RNA recognition by a PUF domain” can be followed below.

Chain of PUM1 PUF domain R4-AMA (Q14671 828-1176 N971A/H972M/Q975A): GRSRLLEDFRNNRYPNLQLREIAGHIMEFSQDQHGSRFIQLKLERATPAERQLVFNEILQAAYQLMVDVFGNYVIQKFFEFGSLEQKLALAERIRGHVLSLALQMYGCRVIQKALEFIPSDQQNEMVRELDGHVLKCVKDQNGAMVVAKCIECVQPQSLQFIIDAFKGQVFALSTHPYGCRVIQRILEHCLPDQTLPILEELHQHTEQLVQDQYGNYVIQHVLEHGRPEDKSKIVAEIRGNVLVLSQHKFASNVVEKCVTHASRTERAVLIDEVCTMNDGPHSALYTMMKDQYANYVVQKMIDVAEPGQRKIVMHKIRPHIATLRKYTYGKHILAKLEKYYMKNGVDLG

The first assay addresses PUM1 PUF domain R3-LFR (Homo sapiens, UniProt Q14671 828-1176, C935L;R936F;Q939R). The assay can be described thus: yeast three-hybrid, YBZ-1, SC-Leu-His + 0.5 mM 3-AT, 4 days. The following applies: tags: N-Gal4 AD-HA kept; label: inside an RPR1-promoter hybrid RNA with tandem MS2 sites; ssRNA. The essentials:
(§1)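 Matching RNA elements and Pumilio-1 PUF domain libraries, randomized at the three base-contacting residues of every repeat, were co-expressed from a centromeric plasmid in strain YBZ-1 (LexA–MS2 coat fusion, HIS3 reporter). The repeat regions were PCR-amplified and Illumina-sequenced from cells grown four days on SC-Leu (input) or SC-Leu-His + 0.5 mM 3-AT (selection). The interaction score is the log change in variant frequency from input to selection. It is computed in log2, with a pseudocount of 1 for absent variants.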
In the case of “GGCUAGAACUAGUGGAUCCCCCGGCGCCCGGCGGCUCGAGCCCGGGUAAGUGUAAGUAGUCUGCAUGCCGCCGGGCGCCAUGCCUGCAGGUCGACUCUAGAAAACAUG”, the binding signal is 5.96 log2 enrichment (interaction score).

Take “GGCUAGAACUAGUGGAUCCCCCGGCGCCCGGCGGCUCGAGCCCGGGUAAGUGUAAAUAGUCUGCAUGCCGCCGGGCGCCAUGCCUGCAGGUCGACUCUAGAAAACAUG”: the binding signal was 1.74 log2 enrichment (interaction score). “GGCUAGAACUAGUGGAUCCCCCGGCGCCCGGCGGCUCGAGCCCGGGUAAGUGUAAUUAGUCUGCAUGCCGCCGGGCGCCAUGCCUGCAGGUCGACUCUAGAAAACAUG”: the binding signal was 5 log2 enrichment (interaction score).

The next assay addresses PUM1 PUF domain R1-RSS (Homo sapiens, UniProt Q14671 828-1176, S863R;R864S;Q867S). Described as above. The following applies: tags: N-Gal4 AD-HA kept; label: inside an RPR1-promoter hybrid RNA with tandem MS2 sites; ssRNA. A digest of the protocol: as §1
For “GGCUAGAACUAGUGGAUCCCCCGGCGCCCGGCGGCUCGAGCCCGGGUAAGUGUAAAUUGUCUGCAUGCCGCCGGGCGCCAUGCCUGCAGGUCGACUCUAGAAAACAUG”, the binding signal was 3.21 log2 enrichment (interaction score). Take “GGCUAGAACUAGUGGAUCCCCCGGCGCCCGGCGGCUCGAGCCCGGGUAAGUGUAAAUGGUCUGCAUGCCGCCGGGCGCCAUGCCUGCAGGUCGACUCUAGAAAACAUG”: the binding signal is 2.55 log2 enrichment (interaction score). Regarding “GGCUAGAACUAGUGGAUCCCCCGGCGCCCGGCGGCUCGAGCCCGGGUAAGUGUAAAUCGUCUGCAUGCCGCCGGGCGCCAUGCCUGCAGGUCGACUCUAGAAAACAUG”, the binding signal was 3.93 log2 enrichment (interaction score).

Another assay has as its target PUM1 PUF domain R4-AMA (Homo sapiens, UniProt Q14671 828-1176, N971A;H972M;Q975A). The assay is described as above. The following applies: tags: N-Gal4 AD-HA kept; label: inside an RPR1-promoter hybrid RNA with tandem MS2 sites; ssRNA. The essentials: as §1
For “GGCUAGAACUAGUGGAUCCCCCGGCGCCCGGCGGCUCGAGCCCGGGUAAGUGUAUAUAGUCUGCAUGCCGCCGGGCGCCAUGCCUGCAGGUCGACUCUAGAAAACAUG”, the binding signal was 2.78 log2 enrichment (interaction score).

As for “GGCUAGAACUAGUGGAUCCCCCGGCGCCCGGCGGCUCGAGCCCGGGUAAGUGUACAUAGUCUGCAUGCCGCCGGGCGCCAUGCCUGCAGGUCGACUCUAGAAAACAUG”, the binding signal was 1.77 log2 enrichment (interaction score). As for “GGCUAGAACUAGUGGAUCCCCCGGCGCCCGGCGGCUCGAGCCCGGGUAAGUGUAAAUAGUCUGCAUGCCGCCGGGCGCCAUGCCUGCAGGUCGACUCUAGAAAACAUG”, the binding signal is 2.2 log2 enrichment (interaction score).

The target of a further assay is PUM1 PUF domain R3-PWA (Homo sapiens, UniProt Q14671 828-1176, C935P;R936W;Q939A). Described as above. The following applies: tags: N-Gal4 AD-HA kept; label: inside an RPR1-promoter hybrid RNA with tandem MS2 sites; ssRNA. A digest of the protocol: as §1
Chain of PUM1 PUF domain R3-PWA (Q14671 828-1176 C935P/R936W/Q939A): as the sequence (Q14671 828-1176 N971A/H972M/Q975A) above, with C108P, R109W, Q112A, A144N, M145H, A148Q counted along it
For “GGCUAGAACUAGUGGAUCCCCCGGCGCCCGGCGGCUCGAGCCCGGGUAAGUGUAAGUAGUCUGCAUGCCGCCGGGCGCCAUGCCUGCAGGUCGACUCUAGAAAACAUG”, the binding signal was 0.42 log2 enrichment (interaction score). The same measure, in the same setting: to “GGCUAGAACUAGUGGAUCCCCCGGCGCCCGGCGGCUCGAGCCCGGGUAAGUGUAAAUAGUCUGCAUGCCGCCGGGCGCCAUGCCUGCAGGUCGACUCUAGAAAACAUG” belongs 4.48 log2 enrichment (interaction score); to “GGCUAGAACUAGUGGAUCCCCCGGCGCCCGGCGGCUCGAGCCCGGGUAAGUGUAAUUAGUCUGCAUGCCGCCGGGCGCCAUGCCUGCAGGUCGACUCUAGAAAACAUG”, 2.19 log2 enrichment (interaction score).
